Screens: PubChem, National Center for Advancing Translational Sciences (NCATS)
Only some compounds are listed: those with a hit (about 3% of all), similar ones and a draw of the others.
HEK293 viab: reduces viability of HEK-293 SNCA reporter cells. Potency, µM (doses to about 57.1 µM), usual class: cytotoxic. HEK-293-SNCA-luc viability, GF-AFC fluorescence, 24 h. 150,000 tested, 0.12% active; also: nearly all actives have a fitted effect of over 30% in size
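Cytotoxicity counterscreen: after 24 h compound treatment of genome-edited SNCA-luciferase HEK-293 cells, live-cell protease substrate GF-AFC read by fluorescence after 30 min; activity scaled between DMSO (0%) and medium-only (-100%), curves Hill-fitted.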
SNCA expr inhib: SNCA gene expression inhibition | HEK-293 SNCA-luciferase knock-in, luminescence, 24 h | 140,000 tested, 0.17% active | Potency, µM (doses to about 57.2 µM), most hits filed as inhibitors | AID 1671194; also: nearly all actives have a fitted effect of over 45% in size
IP6K1 inh: inhibitors of human IP6K1; Q92551; IP6K1 kinase, ADP-Glo luminescence, 2 h; stronger effect = lower value; activity change, % (series mostly up to about 58 µM); 140,000 tested, 0.81% active; AID 1645851; in the data active = activity change below about -25%
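ADP-Glo luminescence measures ADP made by human IP6K1 during a 2 h RT reaction with ATP/IP6 (mix at 1.3 mM/130 uM); top library doses 57.5 and 19.1 uM final.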
KDM5B inhibitor: inhibitors of human KDM5B histone demethylase | KDM5B demethylase, FDH-coupled NADH fluorescence (FDH is formaldehyde dehydrogenase) | AID 1347165 | 220,000 tested, 2.6% active | Potency, µM (series often up to 57.7 µM), hits mostly inhibitors; also: nearly all actives have a fitted effect of over 70% in size
Target sequence (Q9UGL1 whole entry, looked up): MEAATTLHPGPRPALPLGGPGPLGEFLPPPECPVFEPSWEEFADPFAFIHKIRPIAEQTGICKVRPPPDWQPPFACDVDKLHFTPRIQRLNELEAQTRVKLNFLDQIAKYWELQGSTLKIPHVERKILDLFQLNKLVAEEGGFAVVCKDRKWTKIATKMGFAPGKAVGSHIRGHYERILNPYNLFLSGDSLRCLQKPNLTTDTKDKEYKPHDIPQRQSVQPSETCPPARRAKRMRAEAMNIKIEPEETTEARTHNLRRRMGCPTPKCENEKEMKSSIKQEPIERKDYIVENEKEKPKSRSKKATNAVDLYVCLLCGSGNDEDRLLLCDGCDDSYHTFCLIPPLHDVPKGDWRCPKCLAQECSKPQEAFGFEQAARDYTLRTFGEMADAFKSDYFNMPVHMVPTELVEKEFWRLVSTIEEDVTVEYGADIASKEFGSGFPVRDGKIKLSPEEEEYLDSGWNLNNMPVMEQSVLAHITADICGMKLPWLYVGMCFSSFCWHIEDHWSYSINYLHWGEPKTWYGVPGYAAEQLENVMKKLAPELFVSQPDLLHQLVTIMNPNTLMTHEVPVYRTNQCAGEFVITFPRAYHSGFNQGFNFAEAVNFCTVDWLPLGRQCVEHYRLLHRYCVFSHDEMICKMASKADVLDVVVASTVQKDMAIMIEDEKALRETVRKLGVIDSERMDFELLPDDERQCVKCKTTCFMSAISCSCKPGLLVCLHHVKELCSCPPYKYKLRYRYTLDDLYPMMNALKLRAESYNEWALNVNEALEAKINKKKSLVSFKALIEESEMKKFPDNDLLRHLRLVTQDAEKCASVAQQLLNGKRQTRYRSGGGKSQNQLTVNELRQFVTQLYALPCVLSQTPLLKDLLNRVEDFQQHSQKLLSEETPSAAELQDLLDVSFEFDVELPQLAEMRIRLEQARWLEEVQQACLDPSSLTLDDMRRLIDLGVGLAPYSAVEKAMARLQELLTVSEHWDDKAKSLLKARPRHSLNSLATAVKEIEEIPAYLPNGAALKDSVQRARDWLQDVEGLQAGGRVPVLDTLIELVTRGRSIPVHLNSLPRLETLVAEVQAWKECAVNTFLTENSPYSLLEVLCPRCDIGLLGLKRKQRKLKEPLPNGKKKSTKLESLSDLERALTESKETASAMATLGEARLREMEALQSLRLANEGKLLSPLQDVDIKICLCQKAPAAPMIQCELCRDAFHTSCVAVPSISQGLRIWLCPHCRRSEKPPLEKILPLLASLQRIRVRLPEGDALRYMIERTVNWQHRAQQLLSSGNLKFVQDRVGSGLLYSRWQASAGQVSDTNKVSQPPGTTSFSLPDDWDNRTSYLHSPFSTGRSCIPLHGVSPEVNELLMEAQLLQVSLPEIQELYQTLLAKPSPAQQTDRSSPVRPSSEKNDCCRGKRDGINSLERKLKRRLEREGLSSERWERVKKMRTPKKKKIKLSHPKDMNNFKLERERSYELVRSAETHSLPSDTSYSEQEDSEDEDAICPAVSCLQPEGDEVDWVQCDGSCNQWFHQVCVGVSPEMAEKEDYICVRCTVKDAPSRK
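KDM5BΔAP (200 nM final) in 50 mM HEPES pH 7.5, 0.01% Tween-20 was preincubated 10 min at RT with compound over a concentration range. Substrate mix (H3K4me3 12.5 µM, α-KG 25 µM, Fe²⁺, ascorbate, NAD⁺, FDH) was added, and NADH fluorescence change over 30 min gave dose-response curves.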
Large screens that a line does not name were inactive; ! = not confirmed by another sample. Unless noted, calls follow the shape of the dose curve; as a rule, active = well fitted curve in the direction sought with a large enough effect; inconclusive = small, poorly fitted or top-dose-only effect, or another doubt; inactive = no such curve, though single readings can be large; an effect the other way counts as inactive or inconclusive.

Cc1nn(-c2ccccc2)c(Oc2ccccc2F)c1CCC(=O)N1CCSCC1	none
CCCN(Cc1ccncc1)C(=O)c1cnc(-c2ccccn2)[nH]c1=O	SNCA expr inhib inconclusive, KDM5B inhibitor 10µM
CCc1ccc(C2CC(c3ccccc3)=NN2c2nc(C)cs2)cc1 (stereo not drawn)	none (no result: HEK293 viab, SNCA expr inhib, IP6K1 inh)
CCOc1ccc(CN2CC(Oc3ccccc3C(=O)NCc3ccccc3)C2)cc1	none (no result: KDM5B inhibitor)
CC(C)C1Cc2c(sc3nc(SCC(=O)c4ccccc4)nc(N)c23)CO1 (stereo not drawn)	none (no result: HEK293 viab, SNCA expr inhib, IP6K1 inh)
CCCc1noc(-c2ccn3c(CNC(=O)c4cccnc4)nnc3c2)n1	KDM5B inhibitor 28.2µM
COc1ccc(-c2ccc3c(c2)C(=O)N2CC[C@H](NC(=O)c4cccs4)[C@H]2C(=O)N3)cc1	KDM5B inhibitor inconclusive
O=C(Cc1cccc(F)c1)NCc1nnc2cc(-c3nc(C4CC4)no3)ccn12	KDM5B inhibitor 28µM
Cc1ccnc(C(NC(=O)CCc2cc3n(n2)CCCNC3)C2CC2)c1 (stereo not drawn)	KDM5B inhibitor 28.2µM
COc1cc(F)cc(-c2cnc3[nH]cc(CC(=O)N4CCOCC4)c3c2)c1	HEK293 viab inconclusive, KDM5B inhibitor 35µM
CN(Cc1ccccc1)C(=O)C[C@@H]1CCNC[C@@H]1Cc1cc(CC2CCCCC2)on1	SNCA expr inhib inconclusive, KDM5B inhibitor inconclusive
Cc1noc(C)c1-c1cc(-c2cccc(N3CCOCC3)c2)cn2cncc12	KDM5B inhibitor 35µM
COc1ccc(Cl)cc1-c1ccc2c(c1)C(=O)N1CC[C@H](NC(=O)c3cccs3)[C@H]1C(=O)N2	HEK293 viab inconclusive, SNCA expr inhib inconclusive, KDM5B inhibitor 25µM
CS(=O)(=O)c1cnc(NC2CCCC2)nc1C1CCCNC1 (stereo not drawn)	none
Cc1ccc(OCC(=O)N2CCN(c3ncccn3)CC2)c(C)c1	none (no result: HEK293 viab, SNCA expr inhib, IP6K1 inh)
COc1cc(NC(=O)CCc2c[nH]c3ccccc23)cc(OC)c1OC	none (no result: HEK293 viab, SNCA expr inhib, IP6K1 inh)
O=c1cc(N2CCOCC2)oc2c(-c3cncnc3)nccc12	KDM5B inhibitor 25µM
COc1ccc(NS(=O)(=O)c2ccc3c(c2)[C@H]2C=CC[C@H]2[C@@H](c2ccc(C(=O)O)cc2)N3)cc1	IP6K1 inh -58, KDM5B inhibitor inconclusive
Cc1ccc(C(=O)NCc2nnc3c(-c4nc(C5CC5)no4)cccn23)cc1C	KDM5B inhibitor 10µM
O=C(Cn1ccn2nc3c(c2c1=O)CCCC3)NCc1ccc(F)cc1	none
COc1ccc(CNC(=O)c2cc3cn(C(C)C)cc3s2)cc1	KDM5B inhibitor inconclusive
COc1ccc(-c2ccc3c(c2)C(=O)N2CC[C@H](NS(=O)(=O)c4cccs4)[C@H]2C(=O)N3)cc1	KDM5B inhibitor 22µM
COc1cc(/C=C(/C#N)C(=O)Nc2cccc3ncccc23)cc(OC)c1OC	none (no result: HEK293 viab, SNCA expr inhib, IP6K1 inh)
Cc1nc2ncccn2c1C(=O)N1CCNCC(C(=O)O)C1 (stereo not drawn)	KDM5B inhibitor 22µM
O=C(O)c1cnc(-c2cc(NCc3ccccn3)nc3[nH]ccc23)c(Cl)c1	KDM5B inhibitor inconclusive
Cc1ccc(N2CCN(C(=O)CCNS(=O)(=O)c3ccc4[nH]c(=O)ccc4c3)CC2)c(C)c1	none (no result: HEK293 viab, SNCA expr inhib, IP6K1 inh)
Cc1noc(-c2ccc3c(c2)OCO3)c1C(=O)NCCCc1ccccc1	KDM5B inhibitor 25µM
COc1ccccc1-c1cc2c(nc1-c1ccccc1)nc(C(=O)NCCN(C)C)n2C	KDM5B inhibitor 31.6µM
CCN(CC)c1cc(CCC(=O)NCc2ccc(Cl)cc2)ccn1	KDM5B inhibitor 22.4µM
COc1ccc(-c2c(C(=O)NCCCc3ccccc3)nc3sccn23)cc1	none (no result: KDM5B inhibitor)
COc1ccc(N(CC(=O)N2CCN(Cc3ccccc3)CC2)S(=O)(=O)c2ccc(F)cc2)cc1	none (no result: HEK293 viab, SNCA expr inhib, IP6K1 inh)
O=C(NCc1cc2n(n1)CCNC2)C1CCCN(c2ccccn2)C1 (stereo not drawn)	SNCA expr inhib inconclusive, KDM5B inhibitor 32µM
CC(C)c1noc(-c2cccn3c(CNC(=O)CCC4CCCC4)nnc23)n1	KDM5B inhibitor 16µM
COc1ccc(C(=O)N2CCCC(n3cc(-c4nc(-c5ccccc5)no4)nn3)C2)cc1F (stereo not drawn)	none
COc1cccc(-c2nccc3c(=O)cc(N(C)C)oc23)c1	KDM5B inhibitor 32µM
Cc1cc(C)cc(C(=O)NCc2nnc3c(-c4nc(C(C)C)no4)cccn23)c1	KDM5B inhibitor 22.4µM
COc1ccc(Cl)cc1NC(=O)CCS(=O)(=O)c1nc(-c2cccs2)cc(C(F)(F)F)n1	SNCA expr inhib 28µM, KDM5B inhibitor inconclusive
COc1ccc(-c2cnc3[nH]cc(CC(=O)N4CCNC(=O)C4)c3c2)cc1	KDM5B inhibitor 35µM
Cn1ncc2c(C(=O)Nc3cccc(Cl)c3)cc(C(C)(C)C)nc21	SNCA expr inhib inconclusive (no result: KDM5B inhibitor)
CCN(CC)C(=O)c1cc2c(s1)CCC(C(=O)N1CCN(c3ccccn3)CC1)C2 (stereo not drawn)	SNCA expr inhib inconclusive, KDM5B inhibitor 28.2µM
O=c1cc(-c2ccc(O)c(O)c2)oc2cc(O)cc(O)c12	none (no result: IP6K1 inh, KDM5B inhibitor)
CC1(C(=O)NCc2ccco2)CN(Cc2ccccc2)Cc2ccc(N3CCOCC3)nc21 (stereo not drawn)	SNCA expr inhib inconclusive, KDM5B inhibitor 15.8µM
Cc1cccc(C)c1NS(=O)(=O)c1cccc(C(F)(F)F)c1	none (no result: HEK293 viab, SNCA expr inhib, IP6K1 inh)
O=C(O)CCC(=O)N[C@H]1CCN2C(=O)c3cc(/C=C/c4ccccc4)ccc3NC(=O)[C@H]12	KDM5B inhibitor 39.8µM
O=C(c1cc(-c2ccccc2)n[nH]1)N1CCc2c(nc(-c3ccc(F)cc3)[nH]c2=O)C1	none
CCOc1ccc(-c2cc3c(=O)n(CCNC(=O)c4ccc(C)c(C)c4)ccn3n2)cc1	KDM5B inhibitor 17.8µM
CCc1ccc(-c2csc(Nc3ccc(S(=O)(=O)Nc4nc(C)cc(C)n4)cc3)n2)cc1	none (no result: HEK293 viab, SNCA expr inhib, IP6K1 inh)
CN(C)C[C@@H]1CN(c2ncccn2)C[C@H]1NC(=O)C1(C)CCOCC1	KDM5B inhibitor inconclusive
COC(=O)c1ccc([C@H]2Nc3ccc(S(=O)(=O)Nc4ccc(C)cc4)cc3[C@H]3C=CC[C@H]32)cc1	KDM5B inhibitor inconclusive
C1=C(c2nc(-c3ccncc3)cc3c2ccn3Cc2cccnc2)CCOC1	KDM5B inhibitor inconclusive
Cc1cn2nc(C(=O)NCc3cccnc3)cc2c(N2CCCC2)n1	none
O=C([C@@H]1C[C@H](Oc2ccccc2)CN1C(=O)c1cc2ccccc2[nH]1)N1CCCC1	KDM5B inhibitor 25.1µM
COc1ccc(-c2nc3c(c(=O)[nH]2)CCN(C(=O)c2ccc(OC)cc2OC)C3)cc1	KDM5B inhibitor inconclusive
CC1(C(=O)N2CCN(c3ccccn3)CC2)CCOCC1	KDM5B inhibitor 112µM
CC1(C(=O)N2CCC(c3ccccc3)CC2)CCOCC1	SNCA expr inhib inconclusive
O=[S+]1([O-])NC2(CCN(CC3CC3)CC2)COc2ccccc21	KDM5B inhibitor inconclusive
O=C(Cc1c[nH]c2ncc(-c3ccccc3)cc12)N1CC[S+](=O)([O-])CC1	KDM5B inhibitor 35µM
Cc1cc(C)c(C(=O)N[C@H](C2CCNCC2)C2CC(O)C2)c(C)c1 (stereo partly drawn)	none
COc1cc2nc(SCC(=O)Nc3ccc(C)cc3)n(-c3ccccc3)c(=O)c2cc1OC	none (no result: HEK293 viab, SNCA expr inhib, IP6K1 inh)
O=C(NC1CCN(c2ccc3nnc(C4CC4)n3n2)CC1)C1CCCCC1	none (no result: HEK293 viab, SNCA expr inhib, KDM5B inhibitor)
